The source of these data is PubChem BioAssay (NCATS).

SMILES strings stand for the structures. Where “and” joins values, the source holds several entries; their conditions need not be identical. Equal values may be shown once. Records with an inconclusive call do not appear. The source holds several records for some structures; these can differ, active in one and inactive in another. Calls of active or inactive are those of the source. Unless noted, calls follow the shape of the dose curve; as a rule, active = well fitted curve in the direction sought with a large enough effect; inconclusive = small, poorly fitted or top-dose-only effect, or another doubt; inactive = no such curve, though single readings can be large; an effect the other way counts as inactive or inconclusive.

Assay [1] can be described thus: P-glycoprotein substrates identified in KB-8-5-11 adenocarcinoma cell line, qHTS therapeutic library screen (AID 1346987). Also: nearly all actives have a fitted effect of over 65% in size. Also: potency is read from the fitted curve at half-maximal effect. In short, it runs like this:
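Human cervical adenocarcinoma KB-8-5-11 cells, selected in colchicine to over-express P-gp and assayed without it, were exposed for 72 h to titrated compounds. An ATP-based luminescent viability signal gave AC50.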
On the technique in general: Quantitative high-throughput screening tests each substance at several concentrations.

Assay [2] in a line: NS1 protein of Zika virus - qHTS assay to identify small molecule inhibitors in human HEK 293 cells (AID 1347053). Also: nearly all actives have a fitted effect of over 55% in size. Also: potency is read from the fitted curve at half-maximal effect. In short, it runs like this: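 Read-out is a two-antibody TR-FRET for ZIKV NS1, normalized between uninfected cells and infected cells. Compound added 1 h before MR766 infection at MOI 0.5; human HEK 293 cells incubated 24 h, 37 C.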
Assay [3] in a line: qHTS for Inhibitors of the Functional Ribonucleoprotein Complex (vRNP) of Lassa (LASV) Arenavirus: LASV Primary Screen - GLuc reporter signal (AID 1347082; calls by dose curve; tested in HEK293 reporter line; also: series mostly up to about 57 µM; nearly all actives have a fitted effect of over 60% in size).
In assay [4] the target is T1, Tyrosine-protein phosphatase non-receptor type substrate 1 (Homo sapiens) + Leukocyte surface antigen CD47 (Homo sapiens) (UniProt P78324+Q08722). In words: CD47-SIRPalpha protein protein interaction - HTRF assay qHTS validation (AID 1347058; active = well fitted curve in the direction sought with a large enough effect in the signal ratio, not every such curve was filed as active; the % refers to the signal ratio; also: series mostly up to about 38 µM). In a few lines: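 Soluble extracellular domains (6His-CD47, Avi-tag-biotinylated SIRPalpha) in PBS pH 7.4 with 0.05% IGEPAL CA-630. Compounds were preincubated 30 min at RT with CD47 and anti-His-Eu, then SIRPalpha and SAV-XL665 were added. TR-FRET 665/615 ratio.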

Assay [5] addresses T1, Tyrosine-protein phosphatase non-receptor type substrate 1 (Homo sapiens) + Leukocyte surface antigen CD47 (Homo sapiens). The assay can be described thus: CD47-SIRPalpha protein protein interaction - Alpha assay qHTS validation (AID 1347059).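 Also: bead proximity luminescence from CD47 binding SIRPalpha after compound preincubation with SIRPalpha.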 In short, it runs like this: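 In PBS (pH 7.4) with 0.05% IGEPAL CA-630, compound is preincubated with biotin-Avi-SIRPalpha ectodomain before His-CD47 ectodomain and affinity beads are added. Light-protected room-temperature incubations; AlphaScreen readout.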

T1 sequence (P78324 whole entry, looked up, the tested form may be a part): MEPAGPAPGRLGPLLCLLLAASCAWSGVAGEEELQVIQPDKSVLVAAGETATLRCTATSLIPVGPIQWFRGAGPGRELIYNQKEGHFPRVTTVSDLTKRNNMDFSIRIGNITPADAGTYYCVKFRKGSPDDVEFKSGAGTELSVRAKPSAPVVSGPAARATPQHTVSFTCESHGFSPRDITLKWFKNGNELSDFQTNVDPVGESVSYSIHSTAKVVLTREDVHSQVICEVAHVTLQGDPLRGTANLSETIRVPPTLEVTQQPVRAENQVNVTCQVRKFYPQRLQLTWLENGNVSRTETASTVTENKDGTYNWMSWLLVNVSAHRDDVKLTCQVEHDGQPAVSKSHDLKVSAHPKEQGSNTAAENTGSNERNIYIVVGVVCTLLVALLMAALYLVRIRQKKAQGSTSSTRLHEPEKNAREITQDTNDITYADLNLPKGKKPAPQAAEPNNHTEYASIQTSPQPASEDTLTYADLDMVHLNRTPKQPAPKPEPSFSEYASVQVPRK
T1 sequence (Q08722 whole entry, looked up, the tested form may be a part): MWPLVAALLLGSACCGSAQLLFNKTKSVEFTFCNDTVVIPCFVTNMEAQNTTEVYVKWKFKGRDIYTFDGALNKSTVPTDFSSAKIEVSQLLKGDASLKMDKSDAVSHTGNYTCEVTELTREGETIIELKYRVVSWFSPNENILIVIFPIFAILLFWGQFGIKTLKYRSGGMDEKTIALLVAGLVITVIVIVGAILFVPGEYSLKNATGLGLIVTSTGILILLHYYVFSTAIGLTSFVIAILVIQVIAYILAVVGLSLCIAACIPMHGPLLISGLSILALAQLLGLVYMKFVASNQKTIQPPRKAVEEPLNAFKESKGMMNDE

For the compound `Oc1ccc(Cl)cc1Cc1ccccc1`, the Potency entry in assay [1], in assay [2] and in assay [3] was “inactive” throughout.

Take `CC[N+]1(C)CCCC(OC(=O)C(O)(c2ccccc2)c2ccccc2)C1` (configuration not stated): the Potency result in assay [1], in assay [2] and in assay [3] was “inactive” each time.

Take `CC(C)(C)CC(C)(C)c1ccc(O)cc1`: the Potency entry in assay [1], in assay [2] and in assay [3] was “inactive” throughout.

In the case of `CC(C)CC(N(C)C)C1(c2ccc(Cl)cc2)CCC1` (configuration not stated), the Potency entry in assay [1], in assay [2] and in assay [3] was “inactive” each time.

Take `Clc1cccc(N2CCNCC2)c1`: the Potency result in assay [1], in assay [2] and in assay [3] was “inactive” each time.

Regarding `CC(C)(N)Cc1ccc(Cl)cc1`, the Potency result in assay [1], in assay [2] and in assay [3] was “inactive” each time.

For `N[C@@H](Cc1ccc(N(CCCl)CCCl)cc1)C(=O)O`, the Potency result in assay [1] and in assay [3] was “inactive” throughout. The Potency in assay [2] was 8.33 µM (active).

For `CN(C)[C@@H]1C(=O)C(C(N)=O)=C(O)[C@@]2(O)C(=O)C3=C(O)c4c(O)cccc4[C@@](C)(O)[C@H]3C[C@@H]12`, the Potency result in assay [1], in assay [2] and in assay [3] was “inactive” throughout.

Take `Cn1c(CCCC(=O)O)nc2cc(N(CCCl)CCCl)ccc21`: the Potency result in assay [1] and in assay [3] was “inactive” in each case. Further, the Potency entry in assay [2] is “inactive and 20.9 µM (active)”. The result in assay [4] and in assay [5] was inactive.

Take `C#CCOC(C(=O)OCCN(C)C)(c1ccccc1)c1ccccc1`: the Potency result in assay [1], in assay [2] and in assay [3] was “inactive” each time.

For the compound `CCC(C(N)=O)N1CCCC1=O` (configuration not stated), the Potency entry in assay [1], in assay [2] and in assay [3] was “inactive” each time.

As for `CCCC1CCCCN1` (configuration not stated), the Potency result in assay [1], in assay [2] and in assay [3] was “inactive” in each case.

On to `CC(C)NCC(O)c1ccccc1Cl` (configuration not stated), for which the Potency result in assay [1], in assay [2] and in assay [3] was “inactive” each time.

Turning to `c1ccc2c(c1)Nc1ccccc1S2`, the Potency result in assay [1], in assay [2] and in assay [3] was “inactive” each time.

In the case of `CC1NCCOC1c1ccccc1` (configuration not stated), the Potency result in assay [1], in assay [2] and in assay [3] was “inactive” each time.

For `CC[N+](CC)(CC)CC`, the Potency result in assay [1], in assay [2] and in assay [3] was “inactive” each time.

In the case of `CCN(CC)CCOC(=O)C(O)(c1ccccc1)c1ccccc1`, the Potency result in assay [1], in assay [2] and in assay [3] was “inactive” throughout.

As to `CN(C)CCc1ccc(O)cc1`, the Potency result in assay [1], in assay [2] and in assay [3] was “inactive” each time.

On to `CC1=C2C[C@@H]3[C@@H](CC=C4C[C@@H](O)CC[C@@]43C)[C@@H]2CC[C@]12O[C@H]1C[C@H](C)CN[C@H]1[C@H]2C`, for which the Potency result in assay [1], in assay [2] and in assay [3] was “inactive” throughout.

For the compound `FC(F)(F)c1cccc(C2=CCN(CCc3ccc4ccccc4c3)CC2)c1`, the Potency entry in assay [1], in assay [2] and in assay [3] was “inactive” in each case.

With `C=CCN1CC[C@]23c4c5ccc(O)c4O[C@H]2C(=O)CC[C@@]3(O)[C@H]1C5`, the Potency entry in assay [1], in assay [2] and in assay [3] was “inactive” each time.

On to `O=P1(NCCCl)OCCCN1CCCl` (configuration not stated), for which the Potency in assay [1] is 10.5 µM (active). Moreover, the Potency entry in assay [2] and in assay [3] was “inactive” throughout.

For `N[C@@H]1C[C@H]1c1ccccc1`, the Potency result in assay [1], in assay [2] and in assay [3] was “inactive” each time.

Turning to `Oc1cccc2cccnc12`, the Potency result in assay [1] and in assay [3] was “inactive” in each case. Besides, in assay [2], the Potency is 14.1 µM (active) and inactive.

In the case of `C#CCN(C)[C@H](C)Cc1ccccc1`, the Potency entry in assay [1], in assay [2] and in assay [3] was “inactive” each time.

Turning to `O=[N+]([O-])c1cc([As](=O)(O)O)ccc1O`, the Potency entry in assay [1], in assay [2] and in assay [3] was “inactive” throughout.

Consider `CN(C)CCN(C)CCc1ccc(Cl)c(Cl)c1`, for which the Potency entry in assay [1] and in assay [2] was “inactive” in each case.

Turning to `COc1ccc(Cc2nccc3cc(OC)c(OC)cc23)cc1OC`, the Potency in assay [1] is 880 nM (active) and inactive. The Potency entry in assay [2] was “inactive”.

`C[C@]12C/C(=C/O)C(=O)C[C@@H]1CC[C@@H]1[C@@H]2CC[C@@]2(C)[C@H]1CC[C@]2(C)O`: the Potency entry in assay [1], in assay [2] and in assay [3] was “inactive” each time.
